Experimental data taken from PubChem BioAssay.
A number with no mark means an inactive call. The rule behind the calls is not given here.

target: L-lactate dehydrogenase (Plasmodium falciparum (isolate CDC / Honduras)) (UniProt Q27743); assay: PfLDH activity inhibition – cell lysate, 3D7 strain, counter-screen for P. falciparum growth inhibition project (AID 2304);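 note: 0% = vehicle and 100% = reference inhibitor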; conditions: P. falciparum 3D7 crude extract, LDH APAD/NBT absorbance; at 2 µM; active compounds read high
Sequence (Q27743 whole entry, looked up): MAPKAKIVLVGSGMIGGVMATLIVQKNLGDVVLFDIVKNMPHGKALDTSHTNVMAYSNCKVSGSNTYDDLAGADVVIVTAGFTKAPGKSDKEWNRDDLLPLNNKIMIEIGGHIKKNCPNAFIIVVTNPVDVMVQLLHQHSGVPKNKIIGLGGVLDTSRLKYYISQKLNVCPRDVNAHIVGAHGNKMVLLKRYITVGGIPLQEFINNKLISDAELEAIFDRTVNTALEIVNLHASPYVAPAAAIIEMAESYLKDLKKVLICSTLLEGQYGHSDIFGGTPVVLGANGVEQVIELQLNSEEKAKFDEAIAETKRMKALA

Compound | inhibition [%]
Cc1[nH]c(C)c(-c2ccc(OCc3cc(C(F)(F)F)cc(C(F)(F)F)c3)nc2)c(=O)c1Cl | -1
COc1cc(C)c(NC(=O)c2cccc3c(=O)c(C)c(-c4ccccc4)oc23)cc1OC | 2
Cc1c(CNCCCNc2cc(=O)c3ccccc3[nH]2)sc(C(F)F)c1Br | 5
C[C@@H](C(N)=O)N1CCCCC1c1ccc(OCc2cccc(F)c2)cc1 (stereo not given in full) | 9
O=[N+]([O-])c1ccc2c(-c3ccccc3)c(-c3ccccc3)n(O)c2c1 | -3
CN1CCC(c2c[nH]c3ccc(NC(=O)Nc4ccc(-c5ccncc5)cc4Cl)cc23)CC1 | 7
O=C(Nc1ccc(Cl)c(Cl)c1)N1CCc2cc3nccc(N4CCN5CCC[C@H]5C4)c3cc21 | -7
CNC(=O)c1cnc(Nc2ccc(OCC(O)CN(C)C)cc2)nc1Nc1cccc(OC)c1 (stereo not given) | 1
CC(=O)Nc1ccc(CN(Cc2ccc(OC(C)(C)C)cc2)Cc2ccc3c(c2)OCCO3)cc1 | 5
O=C(NCC1CCC(C(=O)NCc2cccc(C(F)(F)F)c2)CC1)c1ccc(O)c(-c2ccc(Cl)c(Cl)c2)c1 (stereo not given) | 0
CC1(C)N=C(N)N=C(N)N1c1ccc(Cl)c(Cl)c1 | 0
CCOc1ccc(-c2cc3nc(C4CCNCC4)c(C(=O)Nc4ccc(C)cc4Cl)cn3n2)cc1 | 2
O=C(/C=C/c1ccc(Cl)c(Cl)c1)NCCCCCN1CCCC(C(=O)Nc2cccc(Cl)c2)C1 (stereo not given) | -2
N#Cc1cccc(-c2cccc(C(=O)NC3CCC(CCN4CCc5ccc(C#N)cc5CC4)CC3)c2)c1 (stereo not given) | -6
COc1cccc2c(NCc3ccccc3)nc(NCCCN3CCCCC3C)nc12 (stereo not given) | 2
COc1cc(C=CC(=O)N2CCC(CCN3CCC(c4c[nH]c5ccccc45)CC3)CC2)cc(OC)c1 | -5
Cc1cc(Cl)ccc1OC(C)C(=O)N1CCc2ccccc21 (stereo not given) | -2
Cc1nc(-c2cccc(Nc3nccc(NCC(O)c4ccccc4)n3)c2)cs1 (stereo not given) | 3
CC(C)(C)c1ccc(S(=O)(=O)Nc2ccccc2Cn2nc(N3CCNCC3)ccc2=O)cc1 | 2
CCn1ccc2c(N3CCCS3(=O)=O)cc(C(=O)N[C@@H](Cc3ccccc3)[C@H](O)CNC(C)(C)CCCC(C)C)cc21 | 0

Compound | inhibition [%]
O=C(CC(=O)C(F)(F)F)c1ccccc1[N+](=O)[O-] | -6
CCOc1ccc(Br)cc1/C=C/C(=O)Nc1ccc2c(c1)CN(C)CCC2 | 1
COc1ccc2nccc(NN=Cc3ccccc3)c2c1 | -1
CN(C(=O)/C=C/c1cc(C(F)(F)F)ccc1F)C1CCN(CCCCCNC(=O)/C=C/c2ccc(Cl)c(Cl)c2)CC1 | 3
Nc1cnc(C#Cc2cc3ncnc(N(CCN4CCOCC4)c4ccc(OCc5cccc(F)c5)c(Cl)c4)c3s2)cn1 | -9
Cc1nnsc1C(=O)Nc1ccc(-c2cccc(-c3nc4c(C)cccc4[nH]3)c2)cc1 | 4
O=[N+]([O-])c1ccc(C(O)CNCCc2ccccc2)cc1OCc1ccccc1 (stereo not given) | -1
COc1cc2ccccc2c(OC)c1CCNCCCCNCCc1c(OC)cc2ccccc2c1OC | 7
COc1ccc(Cl)cc1N1CCN(CCCNC(=O)c2ccc(-c3nc4cc(Cl)c(F)cc4[nH]3)c(F)c2)CC1 | 5
c1ccc2c(c1)CN(Cc1cc3ccccc3[nH]1)CC1(CCN(Cc3c[nH]c4cnccc34)CC1)O2 | -3
Oc1ccc(CCNc2nc(NCCCOc3cccc(CN4CCCCC4)c3Cl)nc(N3CCNCC3)n2)cc1 | 5
O=C(CC1CCCC1)Nc1ccc2c(c1)CCC2 | 2
CCN1CCN(C(=O)NC(C(=O)N(C)Cc2ccc(-c3ccc(C(F)(F)F)cc3)cc2)c2cccs2)C(=O)C1=O (stereo not given) | -1
Oc1c(CN2CCC(Cc3ccccc3)CC2)cc(Cl)c2cccnc12 | 4
C=C[C@]1(C)C[C@@H](OC(=O)NC(=O)CCCS(=O)(=O)c2nnc(C)s2)[C@]2(C)[C@H](C)CC[C@]3(CCC(=O)[C@H]32)[C@@H](C)[C@@H]1O | -7
COc1c(C2CCN(CCCCNC(=O)c3ccc(-c4ccc(C(=O)C(F)(F)F)cc4)cc3)CC2)ccc2c1CCCC2 | -4
O=C(NC1CCCc2ccccc21)C1CCCN(C(=O)c2ccc(O)c(-c3ccc(Cl)c(Cl)c3)c2)C1 (stereo not given) | -8
CC(=O)Nc1ncc(C(=O)Nc2cccc(-c3cccc(-c4nc5ccccc5[nH]4)c3)c2)s1 | 0
CCN(CC)C(=O)C1CCCN(C(=O)Nc2cc(C(F)(F)F)cc(C(F)(F)F)c2)C1 (stereo not given) | -2
CCC(C)NS(=O)(=O)c1ccc2nc(Nc3ccc(C)cc3)n([C@H](C)C(C)(C)C)c2c1 (stereo not given in full) | 0
